RPL19A TOR yeast: modulators of TOR pathway RPL19A-GFP in S. cerevisiae; percent response vs DMSO, % at 10 µM; AID 2025; S. cerevisiae RPL19A-GFP strain, flow cytometry, 3 h; active compounds read low; 330,000 compounds, 0.3% hits;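 active means percent response vs DMSO below 50%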;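 further: median channel GFP fluorescence of the barcoded RPL19A-GFP strain; lower means less RPL19A-GFP as with rapamycin TOR inhibition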
MEP2 TOR yeast: modulators of TOR pathway MEP2-GFP in S. cerevisiae. S. cerevisiae MEP2-GFP strain, flow cytometry GFP, 3 h; 100% = DMSO control level. GFP response vs DMSO, % at 10 µM. 330,000 compounds, 0.51% hits. AID 2016;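 active means GFP response versus DMSO above a set limit, roughly screen mean plus 3 SD, cut at about 180% in these data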;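 further: median GFP fluorescence of the barcode-gated MEP2-GFP cells per well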
AGP1 TOR yeast: yeast TOR pathway AGP1-GFP modulation | S. cerevisiae AGP1-GFP multiplex flow cytometry, 3 h; GFP as percent of DMSO wells | GFP response vs DMSO, % at 10 µM | 320,000 compounds, 0.02% hits;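 active means GFP response relative to DMSO above a set limit, near screen average plus 3 SD, cut at about 150% in these data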;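 further: median GFP channel fluorescence of the gated AGP1 strain per well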
CIT2-GFP yeast: yeast TOR pathway CIT2-GFP modulation | S. cerevisiae CIT2-GFP strain, flow cytometry, 3 h; 100 means same as DMSO wells | GFP response vs DMSO, % at 10 µM | 320,000 compounds, 0.065% hits;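 active means GFP response relative to DMSO above a set limit, near the screen mean plus 3 SD, cut at about 150% in these data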;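 further: ratio of well median GFP fluorescence to mean of DMSO wells on the plate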
LAP4 TOR yeast: yeast TOR pathway LAP4-GFP modulation; S. cerevisiae LAP4-GFP multiplex, flow cytometry GFP, 3 h; median GFP as percent of DMSO wells; GFP response vs DMSO, % at 10 µM; 320,000 compounds, 0.34% hits;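 active means GFP response vs DMSO above a set limit, about the screen mean plus 3 SD, cut at about 150% in these data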
LAP4-GFP pick2: second confirmation of modulators of TOR reporter LAP4-GFP in yeast; shares compounds with LAP4 TOR yeast; 590 compounds, 20% hits; GFP response vs DMSO, % at 10 µM; S. cerevisiae LAP4-GFP strain, flow cytometry GFP, 3 h;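 active means GFP signal as percent of the solvent control above about 150%, meaning raised reporter expression, limit read from the data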
MEP2 cherry2: yeast MEP2-GFP modulation, second cherry pick; S. cerevisiae MEP2-GFP strain, flow cytometry GFP, 3 h; GFP response vs DMSO, % at 10 µM; shares compounds with LAP4 TOR yeast; 590 compounds, 10% hits;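 active means GFP signal above 150% of the solvent control wells, that is a rise of more than half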;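 further: median channel GFP fluorescence of all gated yeast cells per well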
RPL19A GFP CP2: yeast RPL19A-GFP TOR reporter modulation, second cherry pick | S. cerevisiae RPL19A-GFP strain, flow cytometry GFP, 3 h; active compounds read low; 100% means same as DMSO wells | GFP response vs DMSO, % at 10 µM | shares compounds with LAP4 TOR yeast | 590 compounds, 3% hits;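 active means under 65% GFP response relative to DMSO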;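 further: median GFP channel fluorescence per well over the all cells gate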
CIT2 GFP CP2: second confirmation of modulators of TOR reporter CIT2-GFP in yeast. shares compounds with LAP4 TOR yeast. S. cerevisiae CIT2-GFP strain, flow cytometry GFP, 3 h; DMSO control wells read 100%. GFP response vs DMSO, % at 10 µM. 590 compounds, 8% hits. AID 2624;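 active means GFP response vs DMSO above about 150%, limit read from the data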;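 further: median green fluorescence per well over all gated yeast cells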
AGP1 GFP CP2: second confirmation of modulators of TOR reporter AGP1-GFP in yeast. shares compounds with LAP4 TOR yeast. S. cerevisiae AGP1-GFP strain, flow cytometry GFP, 3 h. percent response vs DMSO, % at 10 µM. 590 tested, under 10 active;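 active means over 150 percent of DMSO response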;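 further: median GFP channel fluorescence over all cells without mother daughter split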
s288c autofluor: yeast s288c autofluorescence artifact, counter-screen | fluorescence change (kMESF span) at 33 µM | shares compounds with LAP4 TOR yeast | S. cerevisiae s288c, 520 nm autofluorescence, flow cytometry, 3 h; active compounds read high; zero means same as solvent-only cells | 610 tested, under 10 active | AID 2757;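 active means fluorescence span over the dose series, or activity score, above about 33, limit read from the data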
s288c autofl DR: yeast s288c autofluorescence artifact in dose response; shares compounds with LAP4 TOR yeast; S. cerevisiae s288c parental, compound autofluorescence, flow cytometry, 3 h; fluorescence change (span) at 33 µM; 110 tested, under 10 active; AID 488829;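 active means fluorescence change span, or the activity score built from it, above 25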
TORC1 bypass gr: stops wildtype yeast growth while TORC1 bypass cells still grow. 120 tested, under 10 active. AID 504456. shares compounds with LAP4 TOR yeast. growth rating (0-3) at 30 µM. S. cerevisiae BY4741 spot growth rating, 48-72 h; active compounds read low;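 active means growth rating at most 1 for wild type yeast while the TORC1 bypass strain still grows fully, rated 3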
A number is an active result; - = inactive; . = not tested or not shown; + = active, no number. Rows were chosen to be rich in hits. Some 0.93% of all compounds tested hit in one or more screens of this group.

SMILES	RPL19A TOR yeast	MEP2 TOR yeast	AGP1 TOR yeast	CIT2-GFP yeast	LAP4 TOR yeast	LAP4-GFP pick2	MEP2 cherry2	RPL19A GFP CP2	CIT2 GFP CP2	AGP1 GFP CP2	s288c autofluor	others
COc1ccc2[nH]c(C(=O)O)c(CCN3C(=O)c4cccc([N+](=O)[O-])c4C3=O)c2c1	-	-	-	-	-	-	-	-	-	-	.
COc1ccccc1C(=O)NNC(=S)NC(=O)c1ccco1	-	-	-	-	268.0	334.7	179.9	-	-	-	-
O=C(CSc1ccc(F)cc1)Nc1cccc(S(=O)(=O)N2CCOCC2)c1	-	-	-	-	170	-	-	-	-	-	.
Cc1c(C)c2cccnc2c2ncccc12	-	-	-	-	182.7	-	-	-	-	-	.
Cc1c(Cl)cccc1NC(=S)N(CCCN1CCOCC1)Cc1cccs1	-	-	-	-	-	.	.	.	.	.	.
CC[C@]12CCCN3CCc4c(n(c5ccccc45)C(=O)C1)C32 (stereo partly drawn)	-	-	-	-	167	-	-	-	-	-	.
Oc1c(Br)cc(Br)cc1/C=N/c1nccs1	-	-	-	-	194	-	-	-	-	-	.
S=C(NCCNCc1ccccc1)NC1CCCCC1	-	-	-	-	-	-	-	-	-	-	.
CC(=O)Oc1oc(-c2ccccc2)nc1/C=N/c1ccccn1	-	-	-	-	-	.	.	.	.	.	.
O=C(Cc1ccc(Cl)cc1)NNC(=S)NC(=O)c1cccs1	-	-	-	-	199	.	.	.	.	.	-
Cc1ccc(-c2nc(N)c3c(-c4ccc(C)cc4)nn(C(C)(C)C)c3n2)cc1	-	-	-	-	-	-	-	-	-	-	-
O=C(COc1ccc(F)cc1Cl)Nc1nc(-c2ccccn2)cs1	-	-	-	-	171	.	.	.	.	.	-	s288c autofl DR=-;TORC1 bypass gr=-
CC(=O)Nc1ccc(N2C(=O)CSC2c2ccccc2[N+](=O)[O-])cc1 (stereo not drawn)	-	-	-	-	-	.	.	.	.	.	.
CC(=O)N(\C=C/C=C/C=C1\Sc2ccccc2C1=O)c1ccccc1	-	283.1	-	200.4	166.6	.	.	.	.	.	-
O=C(Oc1oc(-c2ccco2)nc1C=Nc1ccc(Cl)cc1)c1ccco1	-	-	-	-	229.6	.	.	.	.	.	-
Cc1ccsc1/C=N/Nc1ncc(Cl)cc1Cl	.	-	-	-	300.2	.	.	.	.	.	-
O=C(Nc1cc(-c2ccccc2)nn1-c1ccccc1)c1ccccc1F	-	-	-	-	-	.	.	.	.	.	.
CCOC(=O)CS(=O)(=O)c1nc(-c2ccccc2)cc(C(F)(F)F)n1	-	-	-	-	179.6	.	.	.	.	.	-	s288c autofl DR=-;TORC1 bypass gr=-
Cc1[nH]n(-c2ccccc2)c(=O)c1C(C[N+](=O)[O-])c1ccc(Cl)cc1 (stereo not drawn)	-	-	-	-	-	.	.	.	.	.	.
O=c1[nH]n(Cc2ccccc2)c2ccccc12	-	-	-	-	-	.	.	.	.	.	.
CCN1CCN(C2=C(NS(=O)(=O)c3ccc(Br)cc3)C(=O)c3ccccc3C2=O)CC1	-	-	-	-	-	.	.	.	.	.	.
O=C(Nc1ccc(O)cc1)C1CCCN1S(=O)(=O)c1ccc(F)cc1 (stereo not drawn)	-	196	-	-	-	-	-	-	-	-	-
O=[N+]([O-])c1cc(Cl)c2cccnc2c1O	-	-	-	-	201.6	.	.	.	.	.	-	s288c autofl DR=-;TORC1 bypass gr=-
Cc1ccc(O)c(C(=O)CC(=O)c2ccccc2Cl)c1	-	-	-	-	-	-	-	-	-	-	.
c1ccc(N2CCN(Cc3ccnc4ccccc34)CC2)cc1	-	-	.	-	-	.	.	.	.	.	.
SMILES	RPL19A TOR yeast	MEP2 TOR yeast	AGP1 TOR yeast	CIT2-GFP yeast	LAP4 TOR yeast	LAP4-GFP pick2	MEP2 cherry2	RPL19A GFP CP2	CIT2 GFP CP2	AGP1 GFP CP2	s288c autofluor	others
CSc1ccc(/C=C/C(=O)c2c(O)cc(C)oc2=O)cc1	-	-	-	-	-	.	.	.	.	.	.
CCOc1ccc(NC(=O)CCC(=O)NNC(=O)c2cccc([N+](=O)[O-])c2)cc1	-	-	-	-	-	.	.	.	.	.	.
O=S(=O)(c1ccccc1Br)N1CCN(c2ncccn2)CC1	-	-	-	-	-	.	.	.	.	.	.
Cc1cc(Nc2cc(-c3ccccc3)nc(NCc3ccccc3)n2)n[nH]1	.	.	.	.	.	.	.	.	.	.	.	TORC1 bypass gr=-
CNc1nc(N)cc(Nc2ccccc2F)n1	.	.	.	.	.	.	.	.	.	.	.	TORC1 bypass gr=-
O=C(c1cc(O)c(O)c([N+](=O)[O-])c1)c1ccccc1F	-	-	-	-	151	-	-	-	-	-	.
S=C(NCCc1ccccc1)NC1CCCCCC1	-	-	-	-	-	.	.	.	.	.	.
O=C(CS(=O)c1ccccc1[N+](=O)[O-])Oc1ccc(Br)cc1 (stereo not drawn)	-	-	-	-	170	.	.	.	.	.	-
CCOc1ccccc1C(=O)N(CCC(=O)OC)c1ccccn1	-	-	-	-	-	.	.	.	.	.	.
CCSC1=NSC2=NC(=O)/C(=C\c3coc4ccccc4c3=O)C(=N)N12	-	268	-	-	-	309	169	-	161	-	.
Cc1ccc(/C=C2\SC(=S)N(CC3CCCO3)C2=O)o1 (stereo not drawn)	-	-	-	-	171	.	.	.	.	.	-
CCN(CC)c1ccc2cc(C(N)=O)c(=O)oc2c1	-	-	-	-	-	.	.	.	.	.	.
CCCc1cc(N2CCN(c3ccccn3)CC2)n2nc(C)c(-c3ccccc3)c2n1	-	-	-	-	-	.	.	.	.	.	-

Screening results (PubChem)
